Test results from PubChem BioAssay AID1159580 (chemical genetic matrix, 2015).
Values joined by “and” are separate entries in the source; they are usually repeats but may differ in a detail not shown here. Identical values can stand only once. Out of some 5,500 compounds screened, about 2,000 (36%) were called active. Inconclusive results (about 18%) are left out. No stated cut-off is given here; in the data, active means normalized growth mostly below about 0.91 (no sharp cut-off); inconclusive means no clear call, values can overlap the other calls; inactive means mostly above about 0.92. This is one part of the list.

Test: chemical genetic growth profiling, strain panel (AID 1159580);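 further: tested at 20 µM; growth read once vehicle control cultures reached saturation at 30 °C; 1 = growth at the plate median or of vehicle wells; lower values mean less growth of the strain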
Details: growth OD

Measured: normalized growth

CCn1cc(C(=O)O)c(=O)c2cc(F)c(N3CCNC(C)C3)c(F)c21 (stereo not given)
inactive: S. cerevisiae deletion strains, locus YJR075W, strain HOC1, active compounds read low 0.991 and 0.993 | S. cerevisiae deletion strains, locus YKL009W, strain mrt4, active compounds read low 0.979 | S. cerevisiae deletion strains, locus YKL068W, active compounds read low 0.981 | S. cerevisiae deletion strains, locus YKL085W, strain MDH1 (second series), active compounds read low 0.985 | S. cerevisiae deletion strains, locus YKL085W, strain MDH1, active compounds read low 0.985 | S. cerevisiae deletion strains, locus YKL160W, strain elf1, active compounds read low 0.943 | S. cerevisiae deletion strains, locus YKL190W, strain CNB1, active compounds read low 0.995 | S. cerevisiae deletion strains, locus YKR001C, strain vps1, active compounds read low 0.993 | S. cerevisiae deletion strains, locus YKR026C, strain gcn3, active compounds read low 0.996 | S. cerevisiae deletion strains, locus YKR091W, strain srl3, active compounds read low 0.982 | S. cerevisiae deletion strains, locus YLL001W, strain dnm1, active compounds read low 0.985 | S. cerevisiae deletion strains, locus YLL026W, active compounds read low 0.99 | S. cerevisiae deletion strains, locus YLL041C, strain sdh2, active compounds read low 0.975 | S. cerevisiae deletion strains, locus YLR027C, strain aat2, active compounds read low 0.992 | S. cerevisiae deletion strains, locus YLR039C, strain RIC1, active compounds read low 0.973 | S. cerevisiae deletion strains, locus YLR058C, strain SHM2, active compounds read low 0.995 | S. cerevisiae deletion strains, locus YLR102C, strain apc9, active compounds read low 0.986 | S. cerevisiae deletion strains, locus YLR113W, strain HOG1, active compounds read low 1.06 | S. cerevisiae deletion strains, locus YLR221C, strain rsa3, active compounds read low 1 | S. cerevisiae deletion strains, locus YLR258W, strain gsy2, active compounds read low 0.98 | S. cerevisiae deletion strains, locus YLR262C, strain YPT6 (second series), active compounds read low 0.996 | S. cerevisiae deletion strains, locus YLR262C, strain YPT6, active compounds read low 0.979 | S. cerevisiae deletion strains, locus YLR268W, strain sec22, active compounds read low 0.988 | S. cerevisiae deletion strains, locus YLR320W, strain mms22, active compounds read low 0.961 | S. cerevisiae deletion strains, locus YLR330W, strain CHS5, active compounds read low 0.982 | S. cerevisiae deletion strains, locus YLR342W, strain FKS1 (second series), active compounds read low 0.951 | S. cerevisiae deletion strains, locus YLR342W, strain FKS1, active compounds read low 0.957 | S. cerevisiae deletion strains, locus YLR357W, strain rsc2, active compounds read low 0.919 | S. cerevisiae deletion strains, locus YLR370C, strain arc18, active compounds read low 0.965 | S. cerevisiae deletion strains, locus YLR371W, strain rom2, active compounds read low 0.992 | S. cerevisiae deletion strains, locus YLR384C, strain iki3, active compounds read low 0.964 | S. cerevisiae deletion strains, locus YLR418C, strain cdc73, active compounds read low 0.892 | S. cerevisiae deletion strains, locus YML016C, strain PPZ1, active compounds read low 0.991 | S. cerevisiae deletion strains, locus YML032C, strain rad52, active compounds read low 0.994 | S. cerevisiae deletion strains, locus YML120C, strain ndi1, active compounds read low 0.993 | S. cerevisiae deletion strains, locus YML124C, strain tub3, active compounds read low 0.996 | S. cerevisiae deletion strains, locus YMR058W, strain fet3, active compounds read low 0.994 | S. cerevisiae deletion strains, locus YMR078C, strain ctf18, active compounds read low 0.982 | S. cerevisiae deletion strains, locus YMR125W, strain sto1, active compounds read low 0.961 | S. cerevisiae deletion strains, locus YMR129W, active compounds read low 0.971 | S. cerevisiae deletion strains, locus YMR205C, strain PFK2, active compounds read low 0.985 | S. cerevisiae deletion strains, locus YMR223W, strain ubp8, active compounds read low 0.976 | S. cerevisiae deletion strains, locus YMR231W, strain pep5, active compounds read low 0.984 | S. cerevisiae deletion strains, locus YMR263W, strain SAP30, active compounds read low 1 | S. cerevisiae deletion strains, locus YMR307W, strain GAS1, active compounds read low 1.01 | S. cerevisiae deletion strains, locus YNL067W, strain RPL9B, active compounds read low 1.03 | S. cerevisiae deletion strains, locus YNL071W, strain lat1, active compounds read low 0.977 | S. cerevisiae deletion strains, locus YNL128W, strain TEP1, active compounds read low 0.964 | S. cerevisiae deletion strains, locus YNL153C, strain GIM3, active compounds read low 1.06 | S. cerevisiae deletion strains, locus YNL175C, strain NOP13, active compounds read low 0.998 | S. cerevisiae deletion strains, locus YNL183C, strain NPR1, active compounds read low 0.962 | S. cerevisiae deletion strains, locus YNL197C, strain WHI3, active compounds read low 1 | S. cerevisiae deletion strains, locus YNL209W, strain ssb2, active compounds read low 0.965 | S. cerevisiae deletion strains, locus YNL224C, strain SQS1, active compounds read low 0.994 | S. cerevisiae deletion strains, locus YNL233W, strain BNI4, active compounds read low 1.03 | S. cerevisiae deletion strains, locus YNL248C, strain rpa49, active compounds read low 0.926 | S. cerevisiae deletion strains, locus YNL250W, strain rad50, active compounds read low 0.943 | S. cerevisiae deletion strains, locus YNL271C, strain bni1, active compounds read low 0.992 | S. cerevisiae deletion strains, locus YNL298W, strain CLA4, active compounds read low 0.988 | S. cerevisiae deletion strains, locus YNL307C, strain MCK1, active compounds read low 0.984 | S. cerevisiae deletion strains, locus YNL322C, strain KRE1 (second series), active compounds read low 0.964 | S. cerevisiae deletion strains, locus YNL322C, strain KRE1, active compounds read low 1.02 | S. cerevisiae deletion strains, locus YNR049C, strain mso1, active compounds read low 0.975 | S. cerevisiae deletion strains, locus YNR052C, strain pop2, active compounds read low 0.989 | S. cerevisiae deletion strains, locus YOL006C, strain TOP1, active compounds read low 1.08 | S. cerevisiae deletion strains, locus YOL012C, strain htz1 1.44 | S. cerevisiae deletion strains, locus YOL147C, strain pex11, active compounds read low 0.985 | S. cerevisiae deletion strains, locus YOR001W, strain rrp6, active compounds read low 1 | S. cerevisiae deletion strains, locus YOR061W, strain CKA2, active compounds read low 0.993 | S. cerevisiae deletion strains, locus YOR069W, strain VPS5, active compounds read low 0.988 | S. cerevisiae deletion strains, locus YOR070C, strain gyp1, active compounds read low 0.985 | S. cerevisiae deletion strains, locus YOR080W, strain dia2, active compounds read low 0.972 | S. cerevisiae deletion strains, locus YOR083W, strain WHI5 (second series), active compounds read low 0.992 | S. cerevisiae deletion strains, locus YOR083W, strain WHI5, active compounds read low 0.897 | S. cerevisiae deletion strains, locus YOR106W, strain vam3, active compounds read low 0.931 | S. cerevisiae deletion strains, locus YOR136W, strain idh2, active compounds read low 0.998 | S. cerevisiae deletion strains, locus YOR144C, strain elg1, active compounds read low 0.992 | S. cerevisiae deletion strains, locus YOR184W, strain ser1, active compounds read low 0.988 | S. cerevisiae deletion strains, locus YOR231W, strain MKK1, active compounds read low 1.04 | S. cerevisiae deletion strains, locus YOR265W, strain rbl2, active compounds read low 0.972 | S. cerevisiae deletion strains, locus YOR270C, strain vph1, active compounds read low 0.982 | S. cerevisiae deletion strains, locus YOR290C, strain snf2, active compounds read low 0.968 | S. cerevisiae deletion strains, locus YOR316C, strain cot1, active compounds read low 1 | S. cerevisiae deletion strains, locus YPL051W, strain arl3, active compounds read low 0.971 | S. cerevisiae deletion strains, locus YPL055C, strain LGE1, active compounds read low 0.985 | S. cerevisiae deletion strains, locus YPL078C, strain atp4, active compounds read low 0.957 | S. cerevisiae deletion strains, locus YPL106C, strain sse1, active compounds read low 0.939 | S. cerevisiae deletion strains, locus YPL240C, strain hsp82, active compounds read low 0.983 | S. cerevisiae deletion strains, locus YPL256C, strain CLN2, active compounds read low 1.04 | S. cerevisiae deletion strains, locus YPR119W, strain clb2, active compounds read low 0.993 | S. cerevisiae deletion strains, locus YPR141C, strain kar3, active compounds read low 0.985 | S. cerevisiae deletion strains, locus YPR163C, strain tif3, active compounds read low 0.986 | S. cerevisiae deletion strains, locus YPR167C, strain met16, active compounds read low 0.999 | S. cerevisiae deletion strains, strain wtn01, active compounds read low 0.998 | S. cerevisiae strains, strain wild type, active compounds read low 0.997
